This is a sample that favours compounds with a hit; in the whole collection about 3.4% have one here.
sPLA2-III inh = Inhibits HGIII-sPLA2 liposome hydrolysis, primary screen; inhibition, % at 12.2 µM; AID 743126; 0.56% of 370,000 active; QFRET BODIPY PC-A2 liposome hydrolysis, fluorescence;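 active means inhibition above mean plus 3 SD of compounds lying within the high and low control bounds, cut at about 19% in these data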
PLCg1 inh = PLC-gamma1 (human) inhibition, primary screen; P19174; purified PLC-gamma1, fluorogenic substrate, fluorescence; inhibition, % at 12.2 µM; 0.84% of 370,000 active
PLCb3 inh = inhibitors of human phospholipase C beta3; inhibition, % at 12.2 µM; Purified PLC-beta3, fluorogenic substrate, fluorescence; 0.18% of 370,000 active; AID 720704; Q01970; in the data active means inhibition above about 11%
ADAM10 inh = inhibits human ADAM10; O14672; recombinant ADAM10, EDANS/DABCYL FRET peptide cleavage, 3 h; inhibition, % at 7 µM; 0.62% of 370,000 active; AID 720582;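 active means inhibition above a per-campaign cutoff equal to the mean of compounds falling between control-based bounds plus 3 SD, cut at about 20% in these data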
ADAM17 inh = inhibits human ADAM17; 0.83% of 370,000 active; inhibition, % at 6.95 µM; recombinant ADAM17, EDANS/DABCYL FRET peptide cleavage; P78536; AID 720648;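 active means inhibition above the mean of compounds lying between control limits plus 3 SD, set per campaign, cut at about 8.5% in these data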
KLK7 zymogen act = activates the human kallikrein-7 zymogen. P49862. purified proKLK7, EDANS-DABCYL substrate fluorescence; 100% is mature enzyme control, 0% vehicle. activation, % at 7 µM. 0.9% of 370,000 active. AID 652039;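 active means activation above the mean of all tested compounds plus 3 SD, computed per campaign excluding outliers beyond control limits, cut at about 13% in these data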
Target sequence (P49862 whole entry, looked up): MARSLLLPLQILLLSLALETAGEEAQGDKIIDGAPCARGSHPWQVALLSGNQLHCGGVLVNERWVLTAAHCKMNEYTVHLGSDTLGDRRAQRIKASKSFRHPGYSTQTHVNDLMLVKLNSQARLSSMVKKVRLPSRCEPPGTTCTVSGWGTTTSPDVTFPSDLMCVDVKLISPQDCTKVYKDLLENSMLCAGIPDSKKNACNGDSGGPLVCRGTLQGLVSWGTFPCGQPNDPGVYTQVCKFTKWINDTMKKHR
ADAM10 confirm = human ADAM10 inhibition, confirmation. shares compounds with ADAM10 inh. ADAM10 QFRET peptide cleavage, EDANS fluorescence. inhibition, % at 6.95 µM. 1% of 2,100 active;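 active means inhibition above about 20% chosen separately for each screening run, limit read from the data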
ADAM17 counter = inhibits human ADAM17 in ADAM10 exosite counter-screen; ADAM17 QFRET peptide cleavage, EDANS fluorescence; shares compounds with ADAM10 inh; inhibition, % at 6.95 µM; AID 743214; 0.5% of 2,100 active;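 active means mean triplicate inhibition above the solvent-only control wells' mean plus 3 SD, cut at about 12% in these data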
ADAM10 ctr = inhibits human ADAM10 in ADAM17 exosite counter-screen; AID 743256; inhibition, % at 6.95 µM; shares compounds with ADAM17 inh; recombinant ADAM10, EDANS/DABCYL FRET peptide cleavage, 3 h; 47% of 2,900 active;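 active means mean inhibition over the triplicate runs exceeds the activity threshold set in the earlier primary screen, cut at about 20% in these data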
ADAM17 confirm = human ADAM17 inhibition, confirmation | shares compounds with ADAM17 inh | recombinant ADAM17, EDANS/DABCYL QFRET peptide cleavage | inhibition, % at 6.95 µM | 65% of 2,900 active;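 active means mean inhibition across replicates above the hit cutoff set in the primary screen, cut at about 8.5% in these data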
PLCg1 ctr = PLC-gamma1 inhibition, counter-screen for PLC-beta3 hits. 3.1% of 3,300 active. inhibition, % at 12.3 µM. shares compounds with PLCg1 inh. purified PLC-gamma1, fluorogenic substrate, fluorescence
PLCb3 confirm = human PLC-beta3 inhibition, confirmation; AID 743261; 1% of 3,300 active; inhibition, % at 12.3 µM; shares compounds with PLCg1 inh; purified PLC-beta3, fluorogenic substrate fluorescence; in the data active means inhibition above about 11%
hGIII sPLA2 conf = human GIII-sPLA2 inhibition, confirmation; 34% of 2,000 active; AID 743280; recombinant hGIII-sPLA2, BODIPY PC-A2 QFRET fluorescence; inhibition, % at 12.2 µM; shares compounds with sPLA2-III inh;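 active means mean inhibition across triplicates above the hit cutoff set in the earlier primary screen, cut at about 19% in these data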
BODIPY interf = optically interferes with 535nm fluorescence in sPLA2 counter-screen. shares compounds with sPLA2-III inh. BODIPY FL product fluorescence interference, QFRET. inhibition, % at 12.2 µM. 8.5% of 2,000 active;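 active means average inhibition above the solvent-only control mean plus 3 SD, cut at about 6% in these data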
535nm interf DR = interferes with 535nm fluorescence in dose response counter-screen; shares compounds with sPLA2-III inh; BODIPY FL product fluorescence interference, cell-free; 240 tested, under 10 active; IC50, µM;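 active means IC50 at or below 10 µM; inactive means IC50 above 10 µM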
Numbers stand for hits; – = inactive; · = not tested or not shown. Unless noted, no stated cut-off is given here; in the data, active means inhibition above about 9.5%; inactive means the rest.

SMILES	sPLA2-III inh	PLCg1 inh	PLCb3 inh	ADAM10 inh	ADAM17 inh	KLK7 zymogen act	ADAM10 confirm	ADAM17 counter	ADAM10 ctr	ADAM17 confirm	hGIII sPLA2 conf	BODIPY interf	others
O=C1C(=O)N(Cc2ccc(-c3ccc(F)nc3)cc2)c2ccc(OC(F)(F)F)cc21	–	–	–	–	–	·	·	·	·	·	·	·
O=C(CSc1nnc(COc2ccccc2)n1-c1ccc(Cl)cc1)Nc1ccccc1-c1ccccc1	–	–	–	28	13	–	–	–	–	14	·	·
N#Cc1cccc(NC(=O)CSc2cccc[n+]2[O-])c1	–	–	–	–	–	–	·	·	·	·	·	·
O=C(CNC(=O)OCc1ccccc1)NC1(C(=O)O)CCCC1	–	–	–	–	–	–	·	·	·	·	·	·
COC(c1ccccc1)c1nnc(CCC(=O)NC2CCCCC2)o1 (stereo unspecified)	–	–	–	–	–	–	·	·	·	·	·	·
COc1ccc(C(=O)NC(=S)NNC(=O)[C@H]2C[C@@H]2c2ccccc2)cc1OC	21	–	–	32	11	–	–	–	–	–	40	–	535nm interf DR=–
Cc1c(P(=O)(c2ccccc2)c2ccccc2)c2ccccc2n1C	–	–	–	–	–	–	·	·	·	·	·	·
COc1ccccc1NS(=O)(=O)c1cc(NC(=O)CNC(=O)c2ccccc2)ccc1C	–	10.9	–	–	9.1	–	·	·	–	–	·	·	PLCg1 ctr=–;PLCb3 confirm=–
O=C(NNC(=S)Nc1ccc(Br)cc1)c1ccc(N2CCOCC2)c([N+](=O)[O-])c1	25	–	–	21	–	–	–	–	·	·	30	11
CCc1ccc(C2c3[nH]c4ccccc4c3CCN2C(=O)c2cc(C)nn2C)cc1 (stereo unspecified)	–	10	–	23	13	–	–	–	–	10	·	·	PLCg1 ctr=–;PLCb3 confirm=–
COC(=O)CC1(c2cccc3ccccc23)C(=O)c2ccccc2C1=O	–	–	–	–	–	–	·	·	·	·	·	·
O=C(Nc1ccc(F)c(Cl)c1)c1cc(C2CCCN(S(=O)(=O)c3cccc4cccnc34)C2)on1 (stereo unspecified)	–	–	11	25	12	–	–	–	25	13	·	·	PLCg1 ctr=–;PLCb3 confirm=–
Cc1ccc(CCN2C(=O)c3ccccc3C2C(=O)NCc2cccnc2)cc1 (stereo unspecified)	–	–	–	–	–	–	·	·	·	·	·	·
Cn1c(=O)c(C(=O)NNC(=O)c2ccccc2Br)c(O)c2ccccc21	30	–	–	20	–	–	–	–	·	·	–	–
Nc1cccc(Nc2nc(OC(C(F)(F)F)C(F)(F)F)nc(OC(C(F)(F)F)C(F)(F)F)n2)c1	28	–	–	58	27	–	–	–	60	30	31	–	535nm interf DR=–
CCOC(=O)c1ccc(NC(=O)C2CCCN(S(=O)(=O)c3ccc(F)cc3)C2)cc1 (stereo unspecified)	–	–	–	25	8.8	–	–	–	–	13	·	·
O=C(CN(Cc1ccccc1Cl)C(=O)c1csnn1)NCc1ccccc1	–	–	–	–	–	–	·	·	·	·	·	·
O=[N+]([O-])c1cc([N+](=O)[O-])c2c(=Nc3ccccc3)n(-c3ccccc3)n(O)c2c1	35	–	–	25	–	–	–	–	·	·	56	19
COc1cc(OC)c2c(=O)c3c(C(=O)O)c(O)ccc3oc2c1	–	–	–	–	–	–	·	·	·	·	·	·
Cc1ccc(/C=C/C(=O)NCc2cccs2)c(C)c1	–	–	–	–	–	–	·	·	·	·	·	·
CN1C(=O)c2cc(NS(=O)(=O)c3cccc(F)c3)ccc2OC[C@@H]2O[C@H](CC(=O)O)CC[C@H]21	–	–	–	–	–	–	·	·	·	·	·	·
CCN(CC)c1ccc(NC(=O)CSc2nc3ccccc3c(=O)n2-c2ccc(C)cc2)cc1	28	12	–	38	–	–	–	–	·	·	30	–	PLCg1 ctr=–;PLCb3 confirm=–;535nm interf DR=–
Cc1cccnc1C(NC(=O)C1CCN(CCCc2ccccc2)CC1)c1ccc(Cl)cc1 (stereo unspecified)	–	–	–	–	–	–	·	·	·	·	·	·
CCN(CC)c1ccc(C(=C2C=CC(=[N+](CC)CC)C=C2)c2ccc(N(CC)CC)cc2)cc1	60	–	–	23	–	–	–	–	·	·	61	–	535nm interf DR=–
O=C(Nc1cccc(O)c1)c1cc(-c2ccccc2Cl)on1	–	–	–	–	–	–	·	·	·	·	·	·
SMILES	sPLA2-III inh	PLCg1 inh	PLCb3 inh	ADAM10 inh	ADAM17 inh	KLK7 zymogen act	ADAM10 confirm	ADAM17 counter	ADAM10 ctr	ADAM17 confirm	hGIII sPLA2 conf	BODIPY interf	others
Cc1scc(C(=O)NNC(=S)NC(C)c2ccccc2)c1C (stereo unspecified)	30	–	–	27	–	–	–	–	·	·	–	–
CCN(CC)c1ccc(C(=O)NNC(=O)CCl)cc1	–	–	–	–	–	–	·	·	·	·	·	·
O=C(O/N=C1\CCCc2ccccc21)c1cccc(Cl)c1	–	9.6	11	–	–	–	·	·	·	·	·	·	PLCg1 ctr=–;PLCb3 confirm=–
COc1cccc(N=NC2C(=O)N(C(N)=S)N=C2C)c1 (stereo unspecified)	23	–	–	21	–	–	–	–	·	·	–	–
CC1=C(C)CC(C(=O)Nc2nccs2)C(C(=O)O)C1 (stereo unspecified)	–	–	–	–	–	–	·	·	·	·	·	·
O=[N+]([O-])c1ccc(N/N=C/c2cccc(O)c2O)c(S(=O)(=O)N2CCOCC2)c1	31	15	–	30	–	–	–	–	·	·	39	15	PLCg1 ctr=–;PLCb3 confirm=–
O=[N+]([O-])c1ccc(C2=NN(CCO)C(=Nc3ccc(OC(F)(F)F)cc3)SC2)cc1	20	–	–	–	12	–	·	·	32	18	–	–

Screening data (PubChem)
